Laboratory results reported in PubChem BioAssay AID1159580 (chemical genetic matrix, 2015).
Out of some 5,500 compounds screened, about 2,000 (36%) were called active. Not shown: some 18% with an inconclusive outcome. No stated cut-off is given here; in the data, active means normalized growth mostly below about 0.91 (no sharp cut-off); inconclusive means no clear call, values can overlap the other calls; inactive means mostly above about 0.92. The list shows a part of the results.

Assay: chemical genetic growth profiling, strain panel (AID 1159580);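 further: tested at 20 µM; growth read once vehicle control cultures reached saturation at 30 °C; 1 = growth at the plate median or of vehicle wells; lower values mean less growth of the strain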
Details: S. cerevisiae deletion strains, growth OD
[1] = locus YAL040C, strain CLN3, active compounds read low
[2] = locus YCL061C, strain MRC1 (second series), active compounds read low
[3] = locus YER002W, strain NOP16, active compounds read low
[4] = locus YNL175C, strain NOP13, active compounds read low
[5] = locus YNL197C, strain WHI3, active compounds read low
[6] = locus YNL224C, strain SQS1, active compounds read low
[7] = locus YNL322C, strain KRE1, active compounds read low
[8] = locus YOR083W, strain WHI5 (second series), active compounds read low
[9] = locus YPL241C, strain CIN2, active compounds read low
[10] = locus YMR307W, strain GAS1, active compounds read low

Measured: normalized growth

O=c1[nH]ccc2c(O)cccc12
inactive: locus YAL013W, strain DEP1, active compounds read low 0.996 | [1] 0.999 | [2] 0.996 | locus YDR363W, strain ESC2, active compounds read low 1.02 | [3] 0.999 | locus YGR078C, strain PAC10, active compounds read low 1 | locus YGR229C, strain SMI1, active compounds read low 1.02 | [4] 1.01 | [5] 1.01 | [6] 0.994 | [7] 1 | [8] 1.06 | [9] 0.99

O=C(O)c1cc(O)c2c(c1)C(=O)c1cc(O)cc(O)c1C2=O
inactive: locus YBR021W, strain FUR4, active compounds read low 0.97 | locus YBR229C, strain ROT2, active compounds read low 0.92 | locus YCL029C, strain bik1, active compounds read low 0.932 | locus YDL035C, strain GPR1, active compounds read low 0.908 | locus YDL074C, strain BRE1, active compounds read low 0.933 | locus YDL101C, strain DUN1, active compounds read low 0.931 | locus YDL192W, strain arf1, active compounds read low 0.926 | locus YDR101C, strain arx1, active compounds read low 0.948 | locus YDR150W, strain NUM1, active compounds read low 0.939 | locus YDR162C, strain NBP2, active compounds read low 0.873 | locus YDR318W, strain mcm21, active compounds read low 0.93 | locus YDR388W, active compounds read low 0.938 | locus YEL061C, strain CIN8, active compounds read low 0.934 | locus YER155C, strain BEM2, active compounds read low 0.968 | locus YER167W, strain BCK2, active compounds read low 0.939 | locus YGL078C, strain dbp3, active compounds read low 0.954 | locus YGL086W, strain mad1, active compounds read low 0.971 | locus YGL248W, strain PDE1, active compounds read low 0.956 | locus YGR135W, strain pre9, active compounds read low 0.923 | locus YGR252W, strain gcn5, active compounds read low 0.816 | locus YHR079C, strain IRE1 (second series), active compounds read low 0.949 | locus YHR094C, strain hxt1, active compounds read low 0.938 | locus YHR129C, strain ARP1, active compounds read low 0.957 | locus YHR200W, strain rpn10, active compounds read low 0.939 | locus YIL066C, strain RNR3, active compounds read low 0.923 | locus YIL073C, strain SPO22, active compounds read low 0.914 | locus YIR030C, strain dcg1, active compounds read low 0.939 | locus YJL095W, strain BCK1, active compounds read low 0.945 | locus YJL134W, strain LCB3, active compounds read low 0.95 | locus YJL187C, strain SWE1 (second series), active compounds read low 0.952 | locus YJR043C, strain POL32, active compounds read low 0.864 | locus YKL009W, strain mrt4, active compounds read low 0.967 | locus YKL190W, strain CNB1, active compounds read low 0.95 | locus YLR039C, strain RIC1, active compounds read low 0.879 | locus YLR058C, strain SHM2, active compounds read low 0.91 | locus YLR102C, strain apc9, active compounds read low 0.945 | locus YLR262C, strain YPT6, active compounds read low 0.814 | locus YLR268W, strain sec22, active compounds read low 0.938 | locus YLR330W, strain CHS5, active compounds read low 0.926 | locus YLR342W, strain FKS1 (second series), active compounds read low 0.921 | locus YLR371W, strain rom2, active compounds read low 0.945 | locus YML016C, strain PPZ1, active compounds read low 0.944 | locus YMR078C, strain ctf18, active compounds read low 0.939 | locus YMR223W, strain ubp8, active compounds read low 0.92 | [10] 0.872 | locus YNL067W, strain RPL9B, active compounds read low 0.977 | locus YNL153C, strain GIM3, active compounds read low 0.955 | locus YNL233W, strain BNI4, active compounds read low 0.95 | locus YNL271C, strain bni1, active compounds read low 0.93 | locus YNL307C, strain MCK1, active compounds read low 0.931 | [7] 0.94 | locus YNR052C, strain pop2, active compounds read low 0.977 | locus YOL006C, strain TOP1, active compounds read low 1.02 | locus YOL012C, strain htz1 0.738 | locus YOL147C, strain pex11, active compounds read low 0.939 | locus YOR061W, strain CKA2, active compounds read low 0.916 | locus YOR069W, strain VPS5, active compounds read low 0.957 | locus YOR136W, strain idh2, active compounds read low 0.929 | locus YOR184W, strain ser1, active compounds read low 0.893 | locus YOR316C, strain cot1, active compounds read low 0.94 | [9] 0.943 | locus YPR119W, strain clb2, active compounds read low 0.951 | locus YPR141C, strain kar3, active compounds read low 0.916 | locus YPR163C, strain tif3, active compounds read low 0.938 | strain wtn01, active compounds read low 0.948
active: locus YDL185W, strain tfp1, active compounds read low 0.842 | locus YDR502C, strain sam2, active compounds read low 0.903 | locus YER110C, active compounds read low 0.881 | locus YHR030C, strain SLT2, active compounds read low 0.913 | locus YIL125W, strain kgd1, active compounds read low 0.915 | locus YJL168C, strain set2, active compounds read low 0.912 | locus YKL068W, active compounds read low 0.913 | locus YKL085W, strain MDH1 (second series), active compounds read low 0.888 | locus YKL085W, strain MDH1, active compounds read low 0.888 | locus YKR001C, strain vps1, active compounds read low 0.838 | locus YLR418C, strain cdc73, active compounds read low 0.766 | locus YML032C, strain rad52, active compounds read low 0.899 | locus YML124C, strain tub3, active compounds read low 0.93 | locus YNL250W, strain rad50, active compounds read low 0.863 | locus YNL298W, strain CLA4, active compounds read low 0.894 | locus YOR144C, strain elg1, active compounds read low 0.91 | locus YPR167C, strain met16, active compounds read low 0.91

O=C(O)c1cc(=O)cc(C(=O)O)[nH]1
inactive: [1] 1.02 | [2] 1.01 | [3] 1.04 | locus YMR263W, strain SAP30, active compounds read low 0.998 | [10] 1.01 | [4] 0.999 | [5] 1.03 | [6] 1.01 | [8] 1.02 | locus YPL055C, strain LGE1, active compounds read low 1.01
